# In PubChem BioAssay AID485314 (National Center for Advancing Translational Sciences (NCATS), 2010):
# In all, about 340,000 compounds went through this assay and about 4,500 (1.3%) were called active. Roughly 5% stayed inconclusive and do not appear here. This excerpt belongs to a sample that is enriched for actives. A number with no mark means an inactive call. The call rests on the fitted dose curve; in most records, active means well fitted inhibition curve with a large enough effect; inconclusive means small, poorly fitted or top-dose-only effect, or another doubt; inactive means no such curve, though single readings can be large or run the other way.
# Target: DNA polymerase beta (Homo sapiens) (UniProt P06746)
# Assay: qHTS Assay for Inhibitors of DNA Polymerase Beta
# Settings: Pol beta primer extension/strand displacement, fluorescence kinetic; series mostly up to 114 µM; activity change, negative = inhibition: at the top concentration
# Outline: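 10 nM enzyme + cpd, 15 min RT; start with substrate 50 nM final; read 0 min and after 10 min RT. Corrected, normalized data; 4-parameter Hill curve fit.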
# On the % scale 0 is the no-effect control and ±100 the full control effect; potency means the concentration at half of the fitted maximal effect.
SMILES,"activity change, negative = inhibition [%]",Potency
CC(C)c1ccc(NC(=O)Cn2nnc(C(=O)NCCc3ccccc3)c2N)cc1,,7.94 µM (active)
COCCCNC(=S)N1CCCC(c2nc3cc(C)c(C)cc3[nH]2)C1 (centres undefined),,39.8 µM (active)
COc1ccc2[nH]c(C(=O)Nc3ccccc3Cl)cc2c1,21.2,
O=C(CC(c1cccs1)N1Cc2ccccc2C1=O)Nc1ccc(F)c(F)c1 (centres undefined),-15.9,
Clc1ccccc1CSc1nnc(-c2ccco2)c(-c2ccco2)n1,,4.47 µM (active)
Cc1cccc2nc(-c3ccc(Cl)s3)c(Nc3ccc4c(c3)OCCO4)n12,-14.7,
O=C(NC(=S)NC1CCS(=O)(=O)C1)c1cccc([N+](=O)[O-])c1 (centres undefined),31.6,
Cc1csc(SCC(=O)Nc2sccc2C#N)n1,,20 µM (active)
CCn1c2ccccc2c2cc(CN3CCN(Cc4cccc(Cl)c4)CC3)ccc21,2.61,
Cc1ccc(NC(=O)CCCn2c(=O)c3cccn3c3ccccc32)cc1Cl,3.08,
NC(=O)c1c(NC(=O)CSc2nc(N)cc(=O)[nH]2)sc2c1CCCC2,-5.47,
Oc1c(Cl)cc(Cl)c(Cl)c1Cc1c(O)c(Cl)cc(Cl)c1Cl,,28.2 µM (active)
COc1ccc(N2CCN(C3=NS(=O)(=O)C(c4cccc(Br)c4)=C3C)CC2)cc1,-13.7,
O=C(CSC1=Nc2ccccc2C2=NC(CC(=O)NCc3ccco3)C(=O)N12)NCc1ccco1 (centres undefined),,39.8 µM (active)
COc1ccc(NC(=O)C(=O)NCc2ccco2)cc1,-4.3,
Cc1csc2nc(COC(=O)c3ccccc3NC(=O)c3ccccc3Cl)cc(=O)n12,,inactive
Cc1ccc(/C=C(\C#N)C(=O)Nc2cc(C)ccc2C)cc1,0.467,
O=C(NCCc1ccco1)c1nn(Cc2ccccc2)c(=O)c2ccccc12,,44.7 µM (active)
CCOc1ccc(S(=O)(=O)Nc2ccc3oc4c(c3c2)CC(C)CC4)cc1 (centres undefined),-14.6,
NS(=O)(=O)c1ccc(NC(=S)Nc2ccc(Br)c(Cl)c2)cc1,-1.82,

SMILES,"activity change, negative = inhibition [%]",Potency
O=C(NC1CCCCC1)C1CCCN(S(=O)(=O)c2ccc(Br)s2)C1 (centres undefined),38,
COc1ccc(/C=C/c2nc(C#N)c(NCc3ccc(F)cc3)o2)cc1OC,-25.4,
Cc1cccc(NC(=O)CSc2ncc(-c3ccccc3)[nH]2)c1C,0.698,
Cc1cc(C)cc(N(CC(=O)NCCSCc2ccco2)S(C)(=O)=O)c1,0.739,
Cc1ccc(/C=N/NC(=O)CSc2nc3ccccc3o2)cc1,,44.7 µM (active)
Cc1cccc(NC(=O)/C(=C\c2ccco2)NC(=O)c2ccccc2)c1,0.753,
O=C(NNC(=O)c1cc2c(s1)CCCC2)c1ccccc1,-1.77,
Cc1c(C(=O)N/N=C/c2ccccc2)[nH]c2c([N+](=O)[O-])cccc12,-0.401,
CC(C)c1ccc2oc(-c3cc(NC(=O)c4cccs4)ccc3Cl)nc2c1,1.78,
CCCCNC(=O)C1CCCN(c2nnc(C)c3c(C)n(-c4ccc(Cl)cc4)nc23)C1 (centres undefined),37,
Cc1nonc1C(=O)N/N=C/c1ccc(O)cc1,-11.3,
CCc1nnc(NS(=O)(=O)c2ccc(NC(=S)NC(=O)/C=C/c3cccs3)cc2)s1,,89.1 µM (active)
COc1cc(OC)cc(C(=O)Nc2cc3nn(-c4ccccc4)nc3cc2Cl)c1,4.33,
CC(=O)c1ccc(S(=O)(=O)N2CCN(C(=O)/C=C/c3ccc4ccccc4n3)CC2)cc1,,11.2 µM (active)
COc1ccc(C(=O)COC(=O)CCCC(=O)Nc2cc(C(F)(F)F)ccc2Cl)cc1,-2.85,
C=CCOC(=O)C1=C[C@@H](c2ccccc2)C[C@@H](OCc2ccc(CO)cc2)O1,-3.45,
Cc1ccccc1OCCSc1nc2ccc(NC(=O)c3ccco3)cc2s1,0.968,
Cc1cccc(C)c1Nc1nnc(SCC(=O)Nc2sccc2C#N)s1,-26.1,
Cc1cccc(NC(=O)CSc2nc(-c3ccco3)cc(C(F)(F)F)n2)c1C,-2.02,
